These results are taken from PubChem BioAssay (Tox21).

Experiment [1] concerns the target Thyrotropin-releasing hormone receptor (Homo sapiens) (UniProt P34981). Description: qHTS assay to identify small molecule agonists of the thyrotropin-releasing hormone receptor (TRHR) signaling pathway (AID 1346891; calls by dose curve;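 further: HEK293 cells expressing TRHR with calcium dye readout; series mostly up to about 58 µM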). The procedure, abridged:
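HEK293/TRHR cells, 1500 per well, 18 h 37 °C; Ca dye 2 h 37 °C; pin-tool compound addition (agonist mode); kinetic fluorescence 3 min, 1 s reads; 15 concentrations, triplicate.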

Experiment [2] in a line: Human pregnane X receptor (PXR) small molecule agonists, qHTS cell viability counter screen (AID 1346977). Further: nearly all actives have a fitted effect of over 50% in size. Further: potency means the concentration at half of the fitted maximal effect. The method in brief: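 Fluorescence read-out (CellTiter-Fluor) of viability in PXR-Luc HepG2 cells, multiplexed with the luciferase agonist read. Compounds in DMSO added after 5hr plating; 24hr total exposure at 37C, 5% CO2.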
Experiment [3] can be described thus: Caspase-3/7 induction in HepG2 cells by small molecules, qHTS assay (AID 1346978). Further: nearly all actives have a fitted effect of over 15% in size. The method in brief: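 Wild-type HepG2 cells, 2,000/well, settled 5 hr at 37 C and 5% CO2, then compound-treated for 17 hr; caspase-3/7 activity read by luminescent Caspase-Glo 3/7 after 30 min at room temperature.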
Experiment [4] can be described thus: Caspase-3/7 induction in CHO-K1 cells by small molecules, qHTS assay (AID 1346980). Further: nearly all actives have a fitted effect of over 15% in size. The procedure, abridged: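 Wild-type CHO-K1 cells exposed to compounds for 17hr at 37 C, 5% CO2. Caspase-3/7 activity then measured by Caspase-Glo 3/7 luminescence after 30min at room temperature.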
The nature of experiment [5]: Caspase-3/7 induction in HepG2 cells by small molecules, qHTS cell viability counter screen (AID 1346981). Further: nearly all actives have a fitted effect of over 30% in size. Further: potency means the concentration at half of the fitted maximal effect. The procedure, abridged: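 HepG2, WT, 2,000 cells/well; 5 hr pre-incubation 37 C/5% CO2; compound pin-transferred from DMSO; 16 hr exposure; CellTiter-Fluor, 1 hr; fluorescence read.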
Experiment [6] deals with Nuclear receptor subfamily 1 group I member 2 (Homo sapiens) (UniProt O75469). Put plainly: Human pregnane X receptor (PXR) small molecule agonists, qHTS assay (AID 1346982). Further: nearly all actives have a fitted effect of over 35% in size. Further: potency means the concentration at half of the fitted maximal effect. The procedure, abridged: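 Luciferase signal from ONE-Glo (30 min, room temperature) measured activation of hPXR-driven CYP3A4 reporter expression in PXR-Luc HepG2 cells treated with compounds for 24 hr at 37 C.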
Nuclear receptor subfamily 1 group I member 2 (Homo sapiens), sequence (O75469 whole entry, looked up): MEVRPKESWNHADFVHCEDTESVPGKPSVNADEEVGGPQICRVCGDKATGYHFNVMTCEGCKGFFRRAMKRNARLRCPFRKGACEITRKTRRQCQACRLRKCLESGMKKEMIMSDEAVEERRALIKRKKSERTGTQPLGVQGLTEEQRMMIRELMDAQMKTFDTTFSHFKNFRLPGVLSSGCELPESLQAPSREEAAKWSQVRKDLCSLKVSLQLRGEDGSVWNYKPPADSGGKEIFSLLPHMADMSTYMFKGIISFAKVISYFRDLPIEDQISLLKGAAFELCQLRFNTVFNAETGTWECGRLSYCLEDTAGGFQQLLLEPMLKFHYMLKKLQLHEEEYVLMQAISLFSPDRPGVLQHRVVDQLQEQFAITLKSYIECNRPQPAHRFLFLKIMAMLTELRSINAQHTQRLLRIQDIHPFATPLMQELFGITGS

Experiment [7] has as its target Nuclear receptor subfamily 1 group I member 2 (Rattus norvegicus) (UniProt Q9R1A7). Put plainly: Rat pregnane X receptor (rPXR) activation by small molecules, qHTS assay (AID 1346983). Further: nearly all actives have a fitted effect of over 20% in size. The following applies: rPXR luciferase reporter cells, One-Glo luminescence, 24 h; stronger effect = higher value. The procedure, abridged: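 Cell-based rPXR activation assay: rPXR cells, 2,000 per well, rested 5hr at 37 C, then exposed to compounds in DMSO for 24 hr at 37 C. Luciferase activity read by One-Glo luminescence after 30 min at room temperature.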

In experiment [8] the target is Nuclear receptor subfamily 1 group I member 2 (Homo sapiens) (UniProt O75469). Put plainly: Human pregnane X receptor (PXR) activation by small molecules, qHTS assay (AID 1346985). Further: nearly all actives have a fitted effect of over 40% in size. The procedure, abridged: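 DPX-2 cells (HepG2 co-transfected with a PXR response element and a CYP3A4-promoter luciferase construct) were seeded at 2,000 per well, rested 5 hr at 37C, then exposed to DMSO-dissolved compounds for 24 hr. Activation was read as luciferase luminescence.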

In experiment [9] the target is Acetylcholinesterase (Homo sapiens) (UniProt P22303). Description: Acetylcholinesterase (AChE) small molecule antagonists: colormetric cell-based qHTS assay (AID 1347395; calls by dose curve; further: nearly all actives have a fitted effect of over 30% in size). The procedure, abridged:
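SH-SY5Y cells; cpd 30 min 37 C; + DTNB/acetylthiocholine, 90 min 37 C; colorimetric thiocholine read; qHTS.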

The target is the same in experiment [10]. Put plainly: Acetylcholinesterase (AChE) small molecule antagonists: enzyme-based qHTS assay with human liver microsomes (AID 1347399; calls by dose curve; further: nearly all actives have a fitted effect of over 60% in size). Conditions: Potency: qHTS inhibition; outcome: qHTS inhibition. The procedure, abridged:
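Recombinant human AChE (50 mU/mL in the enzyme mix) and human liver microsomes (0.25 mg/mL final) were preincubated with compound and NADPH (0.25 mg/mL final) for 30 min at 37 C. Acetylthiocholine/DTNB was then added; thiocholine was read colorimetrically after 10 min at room temperature.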

Experiment [11] deals with Cytochrome P450 2D6 (Homo sapiens) (UniProt P10635). Description: Cytochrome P450 Family 2 Subfamily D Member 6 (CYP2D6) small molecule antagonists: luciferase reporter qHTS assay (AID 1671196). Further: nearly all actives have a fitted effect of over 50% in size. Further: potency means the concentration at half of the fitted maximal effect. The procedure, abridged:
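Read-out is luminescence from luciferin formed by CYP2D6 turnover of a proluciferin substrate, recorded as relative luminescence units. Reactions ran 1 h at room temperature after NADPH regeneration solution was added.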

Experiment [12] concerns the target Cytochrome P450 2C19 (Homo sapiens) (UniProt P33261). Description: Cytochrome P450 Family 2 Subfamily C Member 19 (CYP2C19) small molecule antagonists: luciferase reporter qHTS assay (AID 1671197). Further: nearly all actives have a fitted effect of over 65% in size. Further: potency means the concentration at half of the fitted maximal effect. The method in brief:
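Luminescent readout of CYP2C19 activity: luciferin product detected 20 min after adding detection reagent. Before that, compound and enzyme-substrate mix preincubated 10 min at room temperature; NADPH-regenerating system started a 1 h, 37C reaction. Ketoconazole as positive control.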

Experiment [13] concerns the target Cytochrome P450 2C9 (Homo sapiens) (UniProt P11712). Put plainly: Cytochrome P450 Family 2 Subfamily C Member 9 (CYP2C9) small molecule antagonists: luciferase reporter qHTS assay (AID 1671198). Further: nearly all actives have a fitted effect of over 50% in size. Further: potency means the concentration at half of the fitted maximal effect. The method in brief:
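P450-Glo proluciferin substrate with CYP2C9 enzyme; 10 min RT preincubation, then NADPH regeneration 1 h at 37C; luciferin detection reagent 20 min RT, luminescence in relative luminescence units.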

The target of experiment [14] is Cytochrome P450 1A2 (Homo sapiens) (UniProt P05177). Description: Cytochrome P450 Family 1 Subfamily A Member 2 (CYP1A2) small molecule antagonists: luciferase reporter qHTS assay (AID 1671199). Further: nearly all actives have a fitted effect of over 50% in size. Further: potency means the concentration at half of the fitted maximal effect. The procedure, abridged: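 P450-Glo CYP1A2, 1536-well qHTS: enzyme/proluciferin substrate + cpd (DMSO), 10 min RT; NADPH regen, 1 h RT; detection reagent, 20 min; luminescence, RLU.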

Experiment [15] has as its target Voltage-gated inwardly rectifying potassium channel KCNH2 (Homo sapiens) (UniProt Q12809). Put plainly: Human Ether-a-go-go-Related Gene (hERG) channel small molecule antagonists: fluorescence cell-based qHTS assay (AID 1671200). The method in brief: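 Read-out: thallium influx as a surrogate for potassium, tracked as fluorescence (480 nm ex/540 nm em) every second for 2 min after Stimulus Buffer addition in dye-loaded hERG-U2OS cells.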

Experiment [16] deals with Acetylcholinesterase (Homo sapiens) (UniProt P22303). Put plainly: Acetylcholinesterase (AChE) small molecule antagonists: enzyme-based qHTS assay (AID 1347397; calls by dose curve; further: nearly all actives have a fitted effect of over 55% in size). Conditions: Potency: AChE enzyme activity inhibition; outcome: AChE enzyme activity inhibition. The procedure, abridged: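 Recombinant human AChE (50 mU/mL) preincubated with compound 30 min at room temperature; acetylthiocholine plus DTNB then added, and thiocholine formation read colorimetrically after 10 min at room temperature. DMSO served as vehicle control.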
Acetylcholinesterase (Homo sapiens), sequence (P22303 whole entry, looked up): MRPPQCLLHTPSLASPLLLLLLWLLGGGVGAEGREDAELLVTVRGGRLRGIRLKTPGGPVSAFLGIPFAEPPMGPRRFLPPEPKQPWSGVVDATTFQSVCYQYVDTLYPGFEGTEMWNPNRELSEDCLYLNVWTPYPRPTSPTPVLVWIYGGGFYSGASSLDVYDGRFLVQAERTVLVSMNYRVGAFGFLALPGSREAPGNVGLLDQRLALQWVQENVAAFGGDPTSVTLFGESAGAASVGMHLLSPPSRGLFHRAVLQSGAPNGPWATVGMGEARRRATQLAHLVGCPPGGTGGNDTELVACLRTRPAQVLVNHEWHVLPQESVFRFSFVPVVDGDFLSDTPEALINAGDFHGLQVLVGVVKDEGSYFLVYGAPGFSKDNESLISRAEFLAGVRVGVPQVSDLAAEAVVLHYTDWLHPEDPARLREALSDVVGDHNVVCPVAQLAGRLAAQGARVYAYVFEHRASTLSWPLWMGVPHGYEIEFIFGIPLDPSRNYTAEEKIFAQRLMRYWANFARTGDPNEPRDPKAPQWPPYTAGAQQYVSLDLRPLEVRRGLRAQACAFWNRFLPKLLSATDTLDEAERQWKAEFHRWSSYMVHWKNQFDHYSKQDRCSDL

Experiment [17] has the same target. Put plainly: Acetylcholinesterase (AChE) small molecule antagonists: fluorescence cell-based qHTS assay (AID 1347398; calls by dose curve; further: nearly all actives have a fitted effect of over 50% in size). Conditions: Potency: AChE activity; outcome: AChE activity. The method in brief:
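SH-SY5Y cells (2000/well), attached overnight, incubated with compound 30 min at 37 C. Acetylthiocholine plus Thiolite Green then added for 40 min at room temperature. Thiocholine fluorescence (Ex/Em 490/520 nm) reports cellular AChE activity.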

In experiment [18] the target is Cytochrome P450 3A4 (Homo sapiens) (UniProt P08684). Put plainly: Cytochrome P450 Family 3 Subfamily A Member 4 (CYP3A4) small molecule antagonists: luciferase reporter qHTS assay (AID 1671201). Further: nearly all actives have a fitted effect of over 50% in size. Further: potency means the concentration at half of the fitted maximal effect. The procedure, abridged:
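Luminescent readout (RLU) proportional to CYP3A4 activity, from luciferin generated off a proluciferin substrate. Enzyme–substrate mix plus compound 10 min at room temp, NADPH regeneration 1 h, detection reagent 20 min.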

The nature of experiment [19]: Caspase-3/7 induction in CHO-K1 cells by small molecules, qHTS cell viability counter screen (AID 1346979). Further: nearly all actives have a fitted effect of over 35% in size. The procedure, abridged: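 CHO-K1 wt, 1,500 cells/well; 5hr pre-incubation 37C/5% CO2; compound pin transfer (DMSO); 16hr exposure; CellTiter-Fluor added, 1hr, fluorescence read.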

“And” between values parts separate entries of the source, which are not always exact repeats. Equal values may be shown once. Values without a mark were called inactive. Records with an inconclusive call do not appear. The source made the active and inactive calls. Unless noted, the call rests on the fitted dose curve; in most records, active means well fitted curve in the direction sought with a large enough effect in the repeat runs; inconclusive means weak or mixed curves; inactive means no such curve, though single readings can be large; an effect the other way counts as inactive or inconclusive.
On the % scale 0 is the no-effect control and ±100 the full control effect.

Voltage-gated inwardly rectifying potassium channel KCNH2 (Homo sapiens), sequence (Q12809 whole entry, looked up): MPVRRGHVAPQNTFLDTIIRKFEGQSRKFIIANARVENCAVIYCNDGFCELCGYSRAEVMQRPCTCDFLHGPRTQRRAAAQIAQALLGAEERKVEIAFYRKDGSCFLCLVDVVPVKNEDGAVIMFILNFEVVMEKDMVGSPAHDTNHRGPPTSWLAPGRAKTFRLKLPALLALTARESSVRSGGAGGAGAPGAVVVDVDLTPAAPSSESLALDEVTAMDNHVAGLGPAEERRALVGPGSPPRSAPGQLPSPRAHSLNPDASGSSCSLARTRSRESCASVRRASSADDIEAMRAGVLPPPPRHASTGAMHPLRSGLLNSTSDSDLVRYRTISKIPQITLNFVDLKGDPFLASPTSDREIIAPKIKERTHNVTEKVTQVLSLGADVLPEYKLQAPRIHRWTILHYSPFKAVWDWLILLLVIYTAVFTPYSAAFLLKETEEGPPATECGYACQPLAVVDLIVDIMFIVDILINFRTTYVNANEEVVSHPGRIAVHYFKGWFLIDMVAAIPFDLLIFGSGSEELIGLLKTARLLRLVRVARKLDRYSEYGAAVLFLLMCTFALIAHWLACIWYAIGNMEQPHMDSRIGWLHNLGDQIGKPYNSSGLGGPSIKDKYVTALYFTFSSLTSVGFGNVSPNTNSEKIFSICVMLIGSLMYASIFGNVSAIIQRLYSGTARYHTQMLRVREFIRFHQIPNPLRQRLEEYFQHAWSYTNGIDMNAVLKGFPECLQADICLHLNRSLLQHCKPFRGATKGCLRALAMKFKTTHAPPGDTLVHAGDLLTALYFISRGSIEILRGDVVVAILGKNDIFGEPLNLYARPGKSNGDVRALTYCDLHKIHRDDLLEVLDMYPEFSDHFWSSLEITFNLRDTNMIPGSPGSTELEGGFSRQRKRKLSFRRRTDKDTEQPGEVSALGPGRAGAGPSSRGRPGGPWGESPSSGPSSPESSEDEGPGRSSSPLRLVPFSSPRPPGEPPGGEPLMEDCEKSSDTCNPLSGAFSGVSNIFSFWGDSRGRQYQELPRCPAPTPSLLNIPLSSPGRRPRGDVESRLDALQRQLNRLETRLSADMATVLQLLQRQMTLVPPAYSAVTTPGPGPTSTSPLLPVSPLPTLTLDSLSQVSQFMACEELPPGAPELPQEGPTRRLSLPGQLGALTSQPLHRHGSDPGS
Thyrotropin-releasing hormone receptor (Homo sapiens), sequence (P34981 whole entry, looked up): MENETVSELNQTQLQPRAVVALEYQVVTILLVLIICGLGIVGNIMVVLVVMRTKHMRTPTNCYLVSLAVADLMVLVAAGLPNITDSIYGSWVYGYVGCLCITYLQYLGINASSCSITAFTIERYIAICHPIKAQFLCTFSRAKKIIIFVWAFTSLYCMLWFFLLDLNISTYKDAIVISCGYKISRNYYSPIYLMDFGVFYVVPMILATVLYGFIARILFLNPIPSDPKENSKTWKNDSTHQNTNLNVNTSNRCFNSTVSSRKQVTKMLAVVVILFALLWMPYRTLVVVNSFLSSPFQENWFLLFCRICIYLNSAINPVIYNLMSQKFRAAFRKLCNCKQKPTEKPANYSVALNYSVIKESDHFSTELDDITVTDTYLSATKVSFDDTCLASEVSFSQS
Cytochrome P450 2C9 (Homo sapiens), sequence (P11712 whole entry, looked up): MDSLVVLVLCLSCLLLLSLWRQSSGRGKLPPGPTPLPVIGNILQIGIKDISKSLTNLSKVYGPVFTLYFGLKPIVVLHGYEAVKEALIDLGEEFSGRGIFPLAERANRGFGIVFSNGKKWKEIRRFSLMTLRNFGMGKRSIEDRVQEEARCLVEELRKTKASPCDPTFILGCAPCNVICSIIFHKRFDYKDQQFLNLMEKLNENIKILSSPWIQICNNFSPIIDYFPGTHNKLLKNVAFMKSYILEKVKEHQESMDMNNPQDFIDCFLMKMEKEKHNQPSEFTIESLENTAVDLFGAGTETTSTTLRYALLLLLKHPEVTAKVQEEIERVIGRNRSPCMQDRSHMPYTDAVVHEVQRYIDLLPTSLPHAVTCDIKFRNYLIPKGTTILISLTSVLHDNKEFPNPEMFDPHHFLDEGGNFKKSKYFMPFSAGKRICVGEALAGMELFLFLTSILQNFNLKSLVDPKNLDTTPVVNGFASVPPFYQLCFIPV
Cytochrome P450 2C19 (Homo sapiens), sequence (P33261 whole entry, looked up): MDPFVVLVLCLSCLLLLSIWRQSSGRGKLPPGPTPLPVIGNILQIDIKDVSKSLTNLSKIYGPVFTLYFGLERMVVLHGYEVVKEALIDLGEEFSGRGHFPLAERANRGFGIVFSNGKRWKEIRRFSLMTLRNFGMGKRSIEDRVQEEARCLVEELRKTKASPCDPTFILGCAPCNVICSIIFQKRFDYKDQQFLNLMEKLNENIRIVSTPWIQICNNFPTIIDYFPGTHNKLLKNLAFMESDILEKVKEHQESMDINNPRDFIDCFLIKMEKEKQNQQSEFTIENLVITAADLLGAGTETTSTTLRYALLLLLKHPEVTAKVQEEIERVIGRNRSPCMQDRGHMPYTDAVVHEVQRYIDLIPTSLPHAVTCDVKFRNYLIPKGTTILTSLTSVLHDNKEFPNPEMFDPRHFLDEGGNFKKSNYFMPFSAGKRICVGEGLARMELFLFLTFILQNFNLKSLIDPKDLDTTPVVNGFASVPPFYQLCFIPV
Cytochrome P450 2D6 (Homo sapiens), sequence (P10635 whole entry, looked up): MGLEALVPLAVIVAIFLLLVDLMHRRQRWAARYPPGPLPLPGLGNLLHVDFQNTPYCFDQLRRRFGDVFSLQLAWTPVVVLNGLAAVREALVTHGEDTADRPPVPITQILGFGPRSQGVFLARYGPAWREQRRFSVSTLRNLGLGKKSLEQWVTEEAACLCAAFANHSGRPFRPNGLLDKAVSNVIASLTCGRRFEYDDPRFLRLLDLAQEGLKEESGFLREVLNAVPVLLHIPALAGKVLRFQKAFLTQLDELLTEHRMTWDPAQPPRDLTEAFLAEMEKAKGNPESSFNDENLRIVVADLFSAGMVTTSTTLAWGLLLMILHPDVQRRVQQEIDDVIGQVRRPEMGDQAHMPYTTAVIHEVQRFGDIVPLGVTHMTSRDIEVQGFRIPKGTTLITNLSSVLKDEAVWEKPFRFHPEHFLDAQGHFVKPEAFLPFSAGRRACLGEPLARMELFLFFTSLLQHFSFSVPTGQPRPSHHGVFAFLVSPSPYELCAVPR
Cytochrome P450 3A4 (Homo sapiens), sequence (P08684 whole entry, looked up): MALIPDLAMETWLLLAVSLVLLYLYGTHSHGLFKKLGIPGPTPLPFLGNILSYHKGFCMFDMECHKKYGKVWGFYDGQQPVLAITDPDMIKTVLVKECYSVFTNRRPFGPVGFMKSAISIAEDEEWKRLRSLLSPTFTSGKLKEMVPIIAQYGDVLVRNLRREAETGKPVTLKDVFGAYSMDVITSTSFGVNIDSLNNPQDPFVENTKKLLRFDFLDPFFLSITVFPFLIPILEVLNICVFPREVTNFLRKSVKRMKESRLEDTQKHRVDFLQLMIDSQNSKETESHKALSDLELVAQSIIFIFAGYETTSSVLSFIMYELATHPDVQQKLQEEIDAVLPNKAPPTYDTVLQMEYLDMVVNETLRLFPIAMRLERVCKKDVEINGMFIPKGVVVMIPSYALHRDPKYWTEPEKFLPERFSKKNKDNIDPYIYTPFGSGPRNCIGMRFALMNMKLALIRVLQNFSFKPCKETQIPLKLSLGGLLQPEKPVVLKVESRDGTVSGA
Nuclear receptor subfamily 1 group I member 2 (Rattus norvegicus), sequence (Q9R1A7 whole entry, looked up): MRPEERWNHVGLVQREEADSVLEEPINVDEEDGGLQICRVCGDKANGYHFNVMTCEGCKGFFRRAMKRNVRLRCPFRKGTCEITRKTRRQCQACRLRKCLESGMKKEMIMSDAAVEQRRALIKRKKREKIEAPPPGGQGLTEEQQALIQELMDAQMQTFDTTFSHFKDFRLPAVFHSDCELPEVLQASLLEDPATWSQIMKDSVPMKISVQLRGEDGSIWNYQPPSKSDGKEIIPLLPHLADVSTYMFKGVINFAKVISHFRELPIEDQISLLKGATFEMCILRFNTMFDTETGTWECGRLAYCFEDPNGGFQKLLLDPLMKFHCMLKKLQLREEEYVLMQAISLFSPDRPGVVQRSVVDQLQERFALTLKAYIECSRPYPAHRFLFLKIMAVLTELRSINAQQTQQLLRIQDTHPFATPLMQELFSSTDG

As for `Cc1ccc(S(=O)(=O)N[C@@H](CCCCN)C(=O)CCl)cc1`, the compound was classed as inactive in [1], in experiment [3] and in experiment [4]. In addition, the Potency entry in experiment [2], in experiment [5], in experiment [6], in experiment [8], in [9] and in [10] was “inactive” throughout. For the same compound, the Potency entry in [13], in experiment [14] and in experiment [15] was “inactive” each time. The max activation in [7] is -2.32%. The Potency in experiment [11] is 17.4 µM (active); in [12] it was 38.9 µM (active).
For `CCCOC(=O)Cc1ccc(OCC(=O)N(CC)CC)c(OC)c1`, the outcome in experiment [1], in [3] and in experiment [4] was inactive. Besides, the Potency entry in experiment [2], in experiment [5], in experiment [9], in [16], in experiment [17] and in experiment [10] was “inactive” in each case. Also, the Potency entry in experiment [11], in [12], in experiment [13] and in experiment [14] was “inactive” each time. Besides, the Potency in [6] was 15 µM (active).
For `CC(C)(N)Cc1ccccc1Cl`, the result in experiment [1], in [3] and in [4] was inactive. The Potency entry in [2], in [5], in experiment [6], in [9], in experiment [16] and in experiment [17] was “inactive” throughout. In addition, the Potency entry in experiment [10], in [12], in [13] and in experiment [18] was “inactive” throughout. Also, the Potency in experiment [11] was 4.36 µM (active).
As to `CCCCCCC1CCOC1=O` (configuration not stated), the compound was classed as inactive in [1], in experiment [3] and in experiment [4]. In addition, the Potency result in experiment [2], in [5], in experiment [6], in [9], in experiment [16] and in experiment [17] was “inactive” throughout. Further, the Potency result in experiment [10], in experiment [11], in [13], in experiment [15] and in experiment [18] was “inactive” in each case. The Potency in experiment [12] was 39.9 µM (active).
As for `CN(C)C(=O)Oc1cc(OC(=O)N(C)C)cc(C(O)CNC(C)(C)C)c1` (configuration not stated), the compound was called inactive in experiment [1], in experiment [3] and in [4]. Further, the Potency entry in experiment [2], in experiment [5], in [6], in [8], in experiment [17] and in experiment [10] was “inactive” throughout. Further, the Potency entry in [12], in experiment [13], in experiment [14], in [15] and in [18] was “inactive” in each case. The max activation in experiment [7] was -1.43%. The Potency in experiment [11] is 4.9 µM (active).
For `Cc1ccc(Cl)c(O)c1`, the call in experiment [1] and in experiment [4] was inactive. Besides, the Potency entry in [2], in experiment [19], in experiment [5], in experiment [6], in experiment [8] and in experiment [9] was “inactive” each time. Also, the Potency result in [16], in experiment [17], in experiment [10], in [11], in experiment [12] and in [13] was “inactive” each time. The Potency result in experiment [14], in experiment [15] and in [18] was “inactive” each time. The max activation in experiment [7] was -0.916%.
For the compound `C[C@H]1CCCC(=O)CCC/C=C/c2cc(O)cc(O)c2C(=O)O1`, the outcome in experiment [1], in experiment [3] and in experiment [4] was inactive. Besides, the Potency in [2] is 52.5 µM (active); in [5], 46.8 µM (active) and 22.4 µM (active); in experiment [11], 54.3 µM (active); in [12], 17.2 µM (active) and 29.2 µM (active); in experiment [13], 4.84 µM (active) and 7.34 µM (active); in experiment [14] it was 21.6 µM (active) and 13.1 µM (active). Further, the Potency in experiment [18] was 122 nM (active) and 184 nM (active). The Potency entry in experiment [9], in experiment [16], in experiment [17], in [10] and in experiment [15] was “inactive” each time.
